# From paper PMC9911399, “Two distinct binding modes provide the RNA-binding protein RbFox with extraordinary sequence specificity”
# Where a chain is given by its changes, count along the chain named. In all, about 16,000 sequences were measured (“ka relative to ugcaugu”: median about 0.096, highest 2% from about 0.35 on). The sample as a whole holds a higher share of the highest values than the screen did.
# B1: CACAGAG (DNA:RNA)
# RNA: GGGAGACCGGAAUUCAGAUUGUCCCACAGAGUUAAAUCCCGUCGUAGCCACCA
# DNA 1: CAATCTGAATTCCGGTCTCCC
# DNA 2: TGGTGGCTACGACGGGATT
# B2: ACGGAAU (DNA:RNA)
# RNA: B1 RNA with C25A, A26C, C27G, A28G, G29A, G31U
# DNA 1: CAATCTGAATTCCGGTCTCCC
# DNA 2: TGGTGGCTACGACGGGATT
# B3: AUGUUAC (DNA:RNA)
# RNA: B1 RNA with C25A, A26U, C27G, A28U, G29U, G31C
# DNA 1: CAATCTGAATTCCGGTCTCCC
# DNA 2: TGGTGGCTACGACGGGATT
# B4: CGGGGCG (DNA:RNA)
# RNA: B1 RNA with A26G, C27G, A28G, A30C
# DNA 1: CAATCTGAATTCCGGTCTCCC
# DNA 2: TGGTGGCTACGACGGGATT
# B5: GGGAAUG (DNA:RNA)
# RNA: B1 RNA with C25G, A26G, C27G, G29A, A30U
# DNA 1: CAATCTGAATTCCGGTCTCCC
# DNA 2: TGGTGGCTACGACGGGATT
# B6: AGAAUGU (DNA:RNA)
# RNA: B1 RNA with C25A, A26G, C27A, G29U, A30G, G31U
# DNA 1: CAATCTGAATTCCGGTCTCCC
# DNA 2: TGGTGGCTACGACGGGATT
# B7: GUUAAUG (DNA:RNA)
# RNA: B1 RNA with C25G, A26U, C27U, G29A, A30U
# DNA 1: CAATCTGAATTCCGGTCTCCC
# DNA 2: TGGTGGCTACGACGGGATT
# B8: AAGAGAA (DNA:RNA)
# RNA: B1 RNA with C25A, C27G, G31A
# DNA 1: CAATCTGAATTCCGGTCTCCC
# DNA 2: TGGTGGCTACGACGGGATT
# B9: AGAUUGU (DNA:RNA)
# RNA: GGGAGACCGGAAUUCAGAUUGUCCAGAUUGUUUAAAUCCCGUCGUAGCCACCA
# DNA 1: CAATCTGAATTCCGGTCTCCC
# DNA 2: TGGTGGCTACGACGGGATT
# B10: AGAAAUG (DNA:RNA)
# RNA: B9 RNA with U28A, U29A, G30U, U31G
# DNA 1: CAATCTGAATTCCGGTCTCCC
# DNA 2: TGGTGGCTACGACGGGATT
# B11: AAGAUUG (DNA:RNA)
# RNA: B1 RNA with C25A, C27G, G29U, A30U
# DNA 1: CAATCTGAATTCCGGTCTCCC
# DNA 2: TGGTGGCTACGACGGGATT
# B12: GAGUAUC (DNA:RNA)
# RNA: B9 RNA with A25G, G26A, A27G, U29A, G30U, U31C
# DNA 1: CAATCTGAATTCCGGTCTCCC
# DNA 2: TGGTGGCTACGACGGGATT
# B13: GGAAAUG (DNA:RNA)
# RNA: B9 RNA with A25G, U28A, U29A, G30U, U31G
# DNA 1: CAATCTGAATTCCGGTCTCCC
# DNA 2: TGGTGGCTACGACGGGATT
# B14: GAGAGUA (DNA:RNA)
# RNA: B1 RNA with C25G, C27G, A30U, G31A
# DNA 1: CAATCTGAATTCCGGTCTCCC
# DNA 2: TGGTGGCTACGACGGGATT
# B15: GAGUAUG (DNA:RNA)
# RNA: B1 RNA with C25G, C27G, A28U, G29A, A30U
# DNA 1: CAATCTGAATTCCGGTCTCCC
# DNA 2: TGGTGGCTACGACGGGATT
# B16: AAGAAUG (DNA:RNA)
# RNA: B1 RNA with C25A, C27G, G29A, A30U
# DNA 1: CAATCTGAATTCCGGTCTCCC
# DNA 2: TGGTGGCTACGACGGGATT
# B17: UCAUCAU (DNA:RNA)
# RNA: B9 RNA with A25U, G26C, U29C, G30A
# DNA 1: CAATCTGAATTCCGGTCTCCC
# DNA 2: TGGTGGCTACGACGGGATT
# B18: UGCGCUU (DNA:RNA)
# RNA: B9 RNA with A25U, A27C, U28G, U29C, G30U
# DNA 1: CAATCTGAATTCCGGTCTCCC
# DNA 2: TGGTGGCTACGACGGGATT
# B19: AUGACGC (DNA:RNA)
# RNA: B9 RNA with G26U, A27G, U28A, U29C, U31C
# DNA 1: CAATCTGAATTCCGGTCTCCC
# DNA 2: TGGTGGCTACGACGGGATT
# B20: CACUACU (DNA:RNA)
# RNA: B1 RNA with A28U, G29A, A30C, G31U
# DNA 1: CAATCTGAATTCCGGTCTCCC
# DNA 2: TGGTGGCTACGACGGGATT
# B21: CAUAUAU (DNA:RNA)
# RNA: B1 RNA with C27U, G29U, G31U
# DNA 1: CAATCTGAATTCCGGTCTCCC
# DNA 2: TGGTGGCTACGACGGGATT
# B22: CGAAACU (DNA:RNA)
# RNA: B9 RNA with A25C, U28A, U29A, G30C
# DNA 1: CAATCTGAATTCCGGTCTCCC
# DNA 2: TGGTGGCTACGACGGGATT
# B23: ACGAAUC (DNA:RNA)
# RNA: B9 RNA with G26C, A27G, U28A, U29A, G30U, U31C
# DNA 1: CAATCTGAATTCCGGTCTCCC
# DNA 2: TGGTGGCTACGACGGGATT
# B24: GAGAAUG (DNA:RNA)
# RNA: B1 RNA with C25G, C27G, G29A, A30U
# DNA 1: CAATCTGAATTCCGGTCTCCC
# DNA 2: TGGTGGCTACGACGGGATT
# B25: GAGACCG (DNA:RNA)
# RNA: B1 RNA with C25G, C27G, G29C, A30C
# DNA 1: CAATCTGAATTCCGGTCTCCC
# DNA 2: TGGTGGCTACGACGGGATT
# B26: GAGCAUC (DNA:RNA)
# RNA: B1 RNA with C25G, C27G, A28C, G29A, A30U, G31C
# DNA 1: CAATCTGAATTCCGGTCTCCC
# DNA 2: TGGTGGCTACGACGGGATT
# B27: CGGAAUG (DNA:RNA)
# RNA: B1 RNA with A26G, C27G, G29A, A30U
# DNA 1: CAATCTGAATTCCGGTCTCCC
# DNA 2: TGGTGGCTACGACGGGATT
# B28: CUAAAUG (DNA:RNA)
# RNA: B1 RNA with A26U, C27A, G29A, A30U
# DNA 1: CAATCTGAATTCCGGTCTCCC
# DNA 2: TGGTGGCTACGACGGGATT
# B29: ACGAAUG (DNA:RNA)
# RNA: B1 RNA with C25A, A26C, C27G, G29A, A30U
# DNA 1: CAATCTGAATTCCGGTCTCCC
# DNA 2: TGGTGGCTACGACGGGATT
# B30: GUAAAUG (DNA:RNA)
# RNA: B1 RNA with C25G, A26U, C27A, G29A, A30U
# DNA 1: CAATCTGAATTCCGGTCTCCC
# DNA 2: TGGTGGCTACGACGGGATT
# B31: GAGCAUG (DNA:RNA)
# RNA: B1 RNA with C25G, C27G, A28C, G29A, A30U
# DNA 1: CAATCTGAATTCCGGTCTCCC
# DNA 2: TGGTGGCTACGACGGGATT
# B32: GAGAUUG (DNA:RNA)
# RNA: B1 RNA with C25G, C27G, G29U, A30U
# DNA 1: CAATCTGAATTCCGGTCTCCC
# DNA 2: TGGTGGCTACGACGGGATT
# B33: ACGAUUG (DNA:RNA)
# RNA: B9 RNA with G26C, A27G, U28A, G30U, U31G
# DNA 1: CAATCTGAATTCCGGTCTCCC
# DNA 2: TGGTGGCTACGACGGGATT
# B34: GAGAGCA (DNA:RNA)
# RNA: B1 RNA with C25G, C27G, A30C, G31A
# DNA 1: CAATCTGAATTCCGGTCTCCC
# DNA 2: TGGTGGCTACGACGGGATT
# Molecular target: T1, RBFOX1 RRM RbFoxmut (Fox-RRM*) (Homo sapiens, UniProt Q9NWB1 109-208, R118D;E147R;N151S;E152T)
# T1 sequence: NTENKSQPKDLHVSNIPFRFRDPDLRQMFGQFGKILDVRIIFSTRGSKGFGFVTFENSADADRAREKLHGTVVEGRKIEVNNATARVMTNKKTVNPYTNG
# Test: EMSA; HiTS-Eq, 1 nM pool, 10 min; buffer printed only for the single-RNA assays: 10 mM Tris pH 7.5, 150 mM NaCl, 3.4 mM EDTA, 0.001% NP-40, 30 C
# Conditions: tags: His6 N-terminal (pET28a); label: 5' 32P
# Summary of the method: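 Relative association constants, normalised to the cognate motif, were derived by comparing read counts of each RNA species with those of the control reaction. The RNA sequenced was the free fraction, separated by 8% native PAGE after a 10 min equilibration in 50 µL of 1 nM 5′-radiolabelled RNA (7 randomized nucleotides) with increasing concentrations of purified wild-type or mutant RbFox RRM.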
row,Binder,binding signal
1,B1,0.124 KA relative to UGCAUGU
2,B2,0.115 KA relative to UGCAUGU
3,B3,0.161 KA relative to UGCAUGU
4,B4,0.16 KA relative to UGCAUGU
5,B5,1.15 KA relative to UGCAUGU
6,B6,0.798 KA relative to UGCAUGU
7,B7,0.138 KA relative to UGCAUGU
8,B8,0.115 KA relative to UGCAUGU
9,B9,0.222 KA relative to UGCAUGU
10,B10,0.121 KA relative to UGCAUGU
11,B11,0.223 KA relative to UGCAUGU
12,B12,0.237 KA relative to UGCAUGU
13,B13,0.177 KA relative to UGCAUGU
14,B14,0.143 KA relative to UGCAUGU
15,B15,0.795 KA relative to UGCAUGU
16,B16,1.07 KA relative to UGCAUGU
17,B17,0.0991 KA relative to UGCAUGU

row,Binder,binding signal
1,B18,0.095 KA relative to UGCAUGU
2,B19,0.0829 KA relative to UGCAUGU
3,B20,0.0793 KA relative to UGCAUGU
4,B21,0.114 KA relative to UGCAUGU
5,B22,0.0571 KA relative to UGCAUGU
6,B23,0.283 KA relative to UGCAUGU
7,B24,1.5 KA relative to UGCAUGU
8,B25,0.0845 KA relative to UGCAUGU
9,B26,0.278 KA relative to UGCAUGU
10,B27,1.43 KA relative to UGCAUGU
11,B28,0.0852 KA relative to UGCAUGU
12,B29,1.2 KA relative to UGCAUGU
13,B30,0.125 KA relative to UGCAUGU
14,B31,1.12 KA relative to UGCAUGU
15,B32,0.314 KA relative to UGCAUGU
16,B33,0.234 KA relative to UGCAUGU
17,B34,0.151 KA relative to UGCAUGU
